# Values joined by “and” are separate entries in the source; they are usually repeats but may differ in a detail not shown here. Identical values can stand only once. Records with an inconclusive call do not appear. The source holds several records for some structures; these can differ, active in one and inactive in another. Active and inactive are the calls of the source. How the source made its calls, unless noted: active means hit-call score of the fitted dose curve at least 0.9, where 1 is the maximum; inconclusive means response in the unintended direction; inactive means score below 0.9.
# What was measured:
# [1] = ATG_M_61_XSP2: Attagene TRANS-FACTORIAL Multi-Species (XSP2) HepG2 Assay for M61 Transcription Factor (Internal Marker) (AID 2283835; active means hit-call score of the fitted dose curve at least 0.9, where 1 is the maximum; inactive means score below 0.9;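 further: active means a rise in signal above the DMSO baseline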)
# Method in brief: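 Internal background marker, read as RT-PCR/capillary-electrophoresis reporter mRNA 24 h post-dose in transiently transfected HepG2 cells. Androgen receptor stimulated with 3 nM 6-alpha-fluorotestosterone plus 1.5 nM norgestrel; gain of signal versus DMSO analysed.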
# [2] = target: zebrafish Thyroid Hormone Receptor beta (TRb), thrb (gene 30607) (UniProt Q9PVE4); experiment: ATG_zfTRb_XSP2: Attagene TRANS-FACTORIAL Multi-Species (XSP1) HepG2 Assay for zebrafish Thyroid Hormone Receptor beta (TRb) (AID 2283836);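 on AC50: potency for induction of reporter signal above DMSO so agonist direction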
# Method in brief: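 Transfect HepG2 with multiple reporter transcription units, dose chemical, incubate 24 h. Isolate RNA, reverse-transcribe, amplify and fluorescently label reporter sequences, digest with HpaI, then resolve by capillary electrophoresis. Positive direction fitted against DMSO.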
# [3] = ATG_XTT_Cytotoxicity_XSP2: Cytotoxicity Assessment in the Attagene TRANS-FACTORIAL Multi-Species (XSP2) HepG2 Assay (AID 2283837)
# Method in brief: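 XTT-based cell number read-out in human HepG2 liver cells carrying transfected reporter units, measured 24 h after chemical dosing. Activity is signal loss versus DMSO baseline.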
# [4] = target: human Thyroid hormone Receptor alpha (TRa), THRA (gene 7067) (UniProt P10827); experiment: ATG_hTRa_XSP2: Attagene TRANS-FACTORIAL Multi-Species (XSP2) HepG2 Assay for human Thyroid hormone Receptor alpha (TRa) (AID 2283838)
# Method in brief: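 Reporter transcripts were read by RT-PCR with fluorescent primer extension, HpaI digestion and capillary electrophoresis. These came from HepG2 cells carrying multiplexed TRa-Gal4 TRANS constructs, harvested 24 hours after dosing. The medium also held 6-alpha-fluorotestosterone (3 nM) and norgestrel (1.5 nM), and increases were fitted against DMSO.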
# [5] = target: frog Thyroid hormone Receptor alpha (TRa), thra-a (gene 397942) (UniProt P15204); experiment: ATG_frTRa_XSP2: Attagene TRANS-FACTORIAL Multi-Species (XSP2) HepG2 Assay for frog Thyroid hormone Receptor alpha (TRa) (AID 2283839);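 on AC50: AC50 reflects induction of frog TRa-driven reporter mRNA above DMSO baseline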
# Method in brief: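 Frog thyroid receptor alpha was tested as an exogenous NR-Gal4 fusion in transiently transfected HepG2 cells. After 24 h chemical treatment, reporter mRNA induction was quantified by RT-PCR and capillary electrophoresis, with gain-of-signal analysed relative to DMSO.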
# [6] = target: human Thyroid hormone Receptor beta (TRb), THRB (gene 7068) (UniProt P10828); experiment: ATG_hTRb_XSP2: Attagene TRANS-FACTORIAL Multi-Species (XSP2) HepG2 Assay for human Thyroid hormone Receptor beta (TRb) (AID 2283840);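 further: actives raise reporter mRNA so potency reflects agonist-like gain of signal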
# Method in brief: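 In this cell-based multiplex, HepG2 liver cells carrying transfected GAL4-UAS reporter constructs are exposed to chemical for 24 hours, then reporter transcripts are measured by RT-PCR with capillary electrophoresis, scored as gain of signal against DMSO.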
# [7] = tested on: Sodium/Iodide Symporter (NIS), SLC5A5 (gene 6528); experiment: CPHEA_Stoker_NIS_Inhibition_RAIU: CPHEA's Radioactive Iodide Uptake (RAIU) Assay for Sodium/Iodide Symporter (NIS) Inhibition, Stoker and Laws Labs (AID 2283841)
# Method in brief: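 hNIS-HEK293T-EPA cells incubated 2 h at room temperature with compound (0.001–100 uM, 0.5% DMSO) and 329 pM final 125I in HBSS/10 mM HEPES, pH 7.4. Intracellular 125I counted; normalised to DMSO maximal uptake, triplicate, three biological replicates.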
# [8] = CPHEA_Stoker_NIS_Cytotoxicity: Cytotoxicity Assessment for CPHEA's Radioactive Iodide Uptake (RAIU) Assay for Sodium/Iodide Symporter (NIS) Inhibition, Stoker and Laws Labs (AID 2283897);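 on AC50: active means loss of ATP signal versus DMSO meaning cytotoxicity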
# Method in brief: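 hNIS-HEK293T-EPA cells, human NIS expressed in HEK293T, treated 2 h with chemicals (0.001–100 uM, 0.5% final DMSO). ATP content read by CellTiter-Glo luminescence; loss of signal analysed relative to DMSO.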
# [9] = CEETOX_H295R_OHPREG_noMTC: CeeTox H295R High-throughput Steroidogenesis Assay for OH-Pregnenolone (OHPREG), maximum tolerated concentration (MTC) filtered results only (AID 2283912; active means hit-call score of the fitted dose curve at least 0.9, where 1 is the maximum; inactive means score below 0.9); details: actives raise or lower the signal
# Method in brief: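 Medium 17alpha-hydroxypregnenolone quantified by reverse-phase HPLC-MS/MS after 48 h chemical exposure of forskolin-prestimulated (10 uM, 48 h) H295R, 0.1% DMSO final. Fitting bidirectional relative to DMSO; no maximum-tolerated-concentration filtering applied.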
# zebrafish Thyroid Hormone Receptor beta (TRb), thrb (gene 30607), sequence (Q9PVE4 whole entry, looked up): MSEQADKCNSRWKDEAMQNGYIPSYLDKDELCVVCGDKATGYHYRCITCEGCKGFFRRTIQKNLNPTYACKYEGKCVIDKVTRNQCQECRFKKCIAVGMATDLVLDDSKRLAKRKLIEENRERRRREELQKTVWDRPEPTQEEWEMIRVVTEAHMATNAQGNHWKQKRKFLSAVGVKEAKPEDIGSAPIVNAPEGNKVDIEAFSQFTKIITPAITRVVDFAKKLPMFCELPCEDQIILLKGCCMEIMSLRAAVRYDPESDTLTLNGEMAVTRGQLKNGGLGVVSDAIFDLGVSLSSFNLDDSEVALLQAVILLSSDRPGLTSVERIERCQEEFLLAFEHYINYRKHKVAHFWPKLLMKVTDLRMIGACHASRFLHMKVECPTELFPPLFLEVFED
# human Thyroid hormone Receptor beta (TRb), THRB (gene 7068), sequence (P10828 whole entry, looked up, the tested form may be a part): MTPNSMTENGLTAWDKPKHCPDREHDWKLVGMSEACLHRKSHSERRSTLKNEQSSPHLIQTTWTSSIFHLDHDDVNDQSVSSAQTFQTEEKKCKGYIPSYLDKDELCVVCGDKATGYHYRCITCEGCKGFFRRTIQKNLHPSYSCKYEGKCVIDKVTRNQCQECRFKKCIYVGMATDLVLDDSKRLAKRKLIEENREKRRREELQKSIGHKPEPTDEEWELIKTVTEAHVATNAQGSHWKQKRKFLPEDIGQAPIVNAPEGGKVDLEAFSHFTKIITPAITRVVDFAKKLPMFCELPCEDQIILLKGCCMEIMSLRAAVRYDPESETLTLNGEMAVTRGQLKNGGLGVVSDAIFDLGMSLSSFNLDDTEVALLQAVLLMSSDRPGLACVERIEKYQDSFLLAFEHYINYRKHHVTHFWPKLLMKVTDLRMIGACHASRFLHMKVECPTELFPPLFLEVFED
# human Thyroid hormone Receptor alpha (TRa), THRA (gene 7067), sequence (P10827 whole entry, looked up, the tested form may be a part): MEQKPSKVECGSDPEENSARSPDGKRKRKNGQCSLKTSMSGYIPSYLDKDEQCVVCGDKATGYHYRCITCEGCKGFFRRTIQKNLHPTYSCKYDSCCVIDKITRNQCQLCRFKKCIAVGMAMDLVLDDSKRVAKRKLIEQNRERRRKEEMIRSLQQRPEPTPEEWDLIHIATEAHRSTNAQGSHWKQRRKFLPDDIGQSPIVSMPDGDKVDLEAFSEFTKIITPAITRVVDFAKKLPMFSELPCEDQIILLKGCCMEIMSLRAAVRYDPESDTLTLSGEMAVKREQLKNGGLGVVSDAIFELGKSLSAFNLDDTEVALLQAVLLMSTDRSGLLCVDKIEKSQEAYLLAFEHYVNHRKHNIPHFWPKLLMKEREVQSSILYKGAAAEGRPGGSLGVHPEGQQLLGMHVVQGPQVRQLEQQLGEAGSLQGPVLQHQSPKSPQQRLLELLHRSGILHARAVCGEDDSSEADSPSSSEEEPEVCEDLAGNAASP
# frog Thyroid hormone Receptor alpha (TRa), thra-a (gene 397942), sequence (P15204 whole entry, looked up, the tested form may be a part): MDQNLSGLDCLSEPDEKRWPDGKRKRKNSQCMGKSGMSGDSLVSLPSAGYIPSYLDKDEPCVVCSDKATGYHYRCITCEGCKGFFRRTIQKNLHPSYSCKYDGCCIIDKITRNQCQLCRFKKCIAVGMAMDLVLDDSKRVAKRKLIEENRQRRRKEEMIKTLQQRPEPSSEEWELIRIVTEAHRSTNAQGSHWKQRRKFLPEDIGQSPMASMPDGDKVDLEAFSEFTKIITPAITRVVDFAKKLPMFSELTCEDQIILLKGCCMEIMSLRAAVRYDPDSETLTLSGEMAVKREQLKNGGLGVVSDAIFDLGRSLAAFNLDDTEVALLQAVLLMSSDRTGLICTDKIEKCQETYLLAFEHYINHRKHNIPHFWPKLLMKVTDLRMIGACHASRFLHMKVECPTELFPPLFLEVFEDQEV
structure (smiles),measurement,setting,value
Oc1c(I)cc(I)cc1I,outcome,[1],inactive
same,AC50,[2],26.3 µM (active)
same,outcome,[2],inactive
same,AC50,[3],69.1 µM (active)
same,AC50,[4],26 µM (active)
same,AC50,[5],26.5 µM (active) and 25.7 µM (active)
same,AC50,[6],56.1 µM (active) and 16.2 µM (active)
CC(C)(C)c1cc(O)ccc1O,outcome,[1],inactive
same,outcome,[2],inactive
same,outcome,[4],inactive
same,outcome,[5],inactive
same,outcome,[6],inactive
CC1(C)Cc2cccc(O)c2O1,outcome,[7],inactive
Clc1ccc(C2(Cn3cncn3)CC(Br)CO2)c(Cl)c1 (stereo not given),outcome,[1],inactive
same,outcome,[2],inactive
same,outcome,[3],inactive
same,outcome,[4],inactive
same,AC50,[5],5.44 µM (active)
same,outcome,[5],inactive
same,outcome,[6],inactive
same,outcome,[7],inactive
same,outcome,[8],inactive
CC(C)c1cccc(C(C)C)c1O,outcome,[7],inactive
same,outcome,[8],inactive
CCOP(=S)(OCC)Oc1nc(Cl)c(Cl)cc1Cl,outcome,[7],inactive
same,outcome,[8],inactive
C[C@H]1CCCC(=O)CCC/C=C/c2cc(O)cc(O)c2C(=O)O1,outcome,[1],inactive
same,outcome,[3],inactive
same,outcome,[4],inactive
same,outcome,[6],inactive
same,outcome,[7],inactive
same,AC50,[8],83.8 µM (active)
same,outcome,[9],inactive
CC(C)C1CCC(Cc2ccc(Cl)cc2)C1(O)Cn1cncn1 (stereo not given),outcome,[1],inactive
same,outcome,[2],inactive
same,AC50,[3],42.8 µM (active)
same,outcome,[4],inactive
same,outcome,[5],inactive
same,outcome,[6],inactive
same,AC50,[7],20 µM (active)
same,AC50,[8],87.6 µM (active)
O=S(=O)(c1ccc(Cl)cc1)c1ccc(Cl)cc1,outcome,[1],inactive
same,outcome,[2],inactive
same,outcome,[3],inactive
same,outcome,[4],inactive
same,outcome,[5],inactive
same,AC50,[6],19.8 µM (active)
same,AC50,[7],9.92 µM (active)
same,outcome,[8],inactive
CC12CC1(C)C(=O)N(c1cc(Cl)cc(Cl)c1)C2=O (stereo not given),outcome,[1],inactive
same,outcome,[2],inactive
same,outcome,[4],inactive
same,outcome,[5],inactive
same,AC50,[6],63.2 µM (active)
same,outcome,[6],inactive

# — PubChem BioAssay (EPA / NIEHS)
